In PubChem BioAssay (EPA / NIEHS):
Active and inactive are the calls of the source. The calls were made as follows: active = hit-call score of the fitted dose curve at least 0.9, where 1 is the maximum; inactive = score below 0.9.

Target: Myc proto-oncogene protein (Homo sapiens) (UniProt P01106)
Experiment: ATG_Myc_CIS: Attagene CIS-FACTORIAL HepG2 Assay for human Myelocytomatosis (Myc) Proto-Oncogene Transcription Factor (AID 2282990)
Conditions: HepG2, Attagene cis-reporter transcription factor activity; actives raise or lower the signal
Summary of the method: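 After 24 h chemical treatment of HepG2 cells carrying multiplexed cis-regulated reporter constructs, reporter transcripts quantified by RT-PCR and capillary electrophoresis of fluorescent fragments. Gain or loss fitted against DMSO baseline.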

Sequence of Myc proto-oncogene protein (Homo sapiens) (P01106 whole entry, looked up): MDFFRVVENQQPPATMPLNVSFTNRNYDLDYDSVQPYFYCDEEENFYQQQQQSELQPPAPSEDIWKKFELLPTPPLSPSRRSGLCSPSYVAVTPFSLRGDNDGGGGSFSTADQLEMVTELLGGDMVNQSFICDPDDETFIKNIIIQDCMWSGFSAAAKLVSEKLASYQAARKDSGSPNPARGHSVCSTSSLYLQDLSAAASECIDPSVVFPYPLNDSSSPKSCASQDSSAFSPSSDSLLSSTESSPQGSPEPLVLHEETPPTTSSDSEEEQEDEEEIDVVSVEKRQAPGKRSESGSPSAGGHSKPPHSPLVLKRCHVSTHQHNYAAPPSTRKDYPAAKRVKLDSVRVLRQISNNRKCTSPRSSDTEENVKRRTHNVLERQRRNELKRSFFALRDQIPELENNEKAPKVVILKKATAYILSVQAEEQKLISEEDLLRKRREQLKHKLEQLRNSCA

Structure (SMILES)	outcome
OC(CCl)CCl	inactive
CCCCCCCCN(C)C	inactive
CCCC(CCC)C(=O)O	inactive
CC[C@H](C)C(=O)O[C@H]1C[C@H](O)C=C2C=C[C@H](C)[C@H](CC[C@@H](O)C[C@@H](O)CC(=O)O)[C@H]21	inactive
CC(C)CCCCCCOC(=O)C1CCCCC1C(=O)OCCCCCCC(C)C (centres undefined)	inactive
O=c1[nH]cnc2c1ncn2[C@H]1CC[C@@H](CO)O1	inactive
CC(C)C(=O)Nc1ccc([N+](=O)[O-])c(C(F)(F)F)c1	inactive
OC(Cn1cncn1)(Cn1cncn1)c1ccc(F)cc1F	inactive
FC(F)C(F)(F)COCC1CO1 (centres undefined)	inactive
CCCc1ccccc1	inactive
O=C(O)c1cccc(C[C@@H]2COc3ccc(OCc4nc5cc(F)ccc5s4)cc3[C@@H]2O)c1	inactive
NC(=O)NN=Cc1ccc([N+](=O)[O-])o1	inactive
O=C1CN(N=Cc2ccc([N+](=O)[O-])o2)C(=O)N1	inactive
OCCOCCOCCO	inactive
CCCCC(CC)C(=O)OCCOCCOCCOC(=O)C(CC)CCCC (centres undefined)	inactive

System: not listed separately
Experiment: ATG_NF_kB_CIS: Attagene CIS-FACTORIAL HepG2 Assay for human Nuclear Factor Kappa B (NF-kB) (AID 2282991)
Conditions: HepG2 Attagene cis-factorial NF-kB reporter mRNA; actives raise or lower the signal
Summary of the method: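 Read-out: reporter transcript levels quantified by RT-PCR plus capillary electrophoresis of 6-FAM-labelled, HpaI-cut fragments. Transfected HepG2 cells, 24 h compound exposure, endogenous NF-kB-driven cis element; gain or loss scored versus DMSO.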

Structure (SMILES)	outcome
CC[C@H](C)C(=O)O[C@H]1C[C@H](O)C=C2C=C[C@H](C)[C@H](CC[C@@H](O)C[C@@H](O)CC(=O)O)[C@H]21	inactive
Cc1nccn1-c1ccc(Sc2cccc(C3(C(N)=O)CCOCC3)c2)cc1	inactive
OC(Cn1cncn1)(Cn1cncn1)c1ccc(F)cc1F	inactive
CCn1nc(C)c2c1C(=O)NCC(c1ccc(O)cc1)=N2	inactive
FC(F)C(F)(F)COCC1CO1 (centres undefined)	inactive
OCCOCCOCCO	inactive
CCCCC(CC)C(=O)OCCOCCOCCOC(=O)C(CC)CCCC (centres undefined)	inactive

System: not listed separately
Experiment: ATG_NRF2_ARE_CIS: Attagene CIS-FACTORIAL HepG2 Assay for human Nuclear Factor Erythroid 2 Related Factor 2 (NFR2) response to Antioxidant Response Elements (ARE) (AID 2282992);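 as to AC50: reporter mRNA level measured by RT-PCR and capillary electrophoresis fluorescence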
Conditions: HepG2 Attagene ARE/NRF2 reporter, transcription factor activity; actives raise or lower the signal
Summary of the method: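 Fluorescence intensity of reporter-specific cDNA fragments, separated by capillary electrophoresis, reflects mRNA induction in transfected HepG2 cells at 24 h. Activity is fitted bidirectionally, DMSO serving as baseline.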

Structure (SMILES)	outcome	AC50
OC(CCl)CCl	inactive	
CCCCCCCCN(C)C	inactive	
CCCC(CCC)C(=O)O	inactive	
OCCNCCO	inactive	
CC[C@H](C)C(=O)O[C@H]1C[C@H](O)C=C2C=C[C@H](C)[C@H](CC[C@@H](O)C[C@@H](O)CC(=O)O)[C@H]21	inactive	
CC(C)CCCCCCOC(=O)C1CCCCC1C(=O)OCCCCCCC(C)C (centres undefined)	inactive	
c1ccc(C(O[C@@H]2CCCN(CCc3ccc4c(c3)OCO4)C2)c2ccccc2)cc1		33 µM (active)
NNC(=O)c1ccncc1	inactive	
O=c1[nH]cnc2c1ncn2[C@H]1CC[C@@H](CO)O1	inactive	
OCc1c[nH]c2ccccc12		26.6 µM (active) [middle of 5 runs]
c1ccc2cc3ccccc3cc2c1	inactive	
Cc1nccn1-c1ccc(Sc2cccc(C3(C(N)=O)CCOCC3)c2)cc1		0.858 µM (active)
CC(C)C(=O)Nc1ccc([N+](=O)[O-])c(C(F)(F)F)c1		25.3 µM (active)
CCCCCOC(C)=O	inactive	
OC(Cn1cncn1)(Cn1cncn1)c1ccc(F)cc1F	inactive	
COCc1nnc(-c2ccc[n+]([O-])c2)n1-c1c(Cl)c(Cl)cc2[nH]c(=O)c(=O)[nH]c12	inactive	
CCc1cccc(CC)c1N	inactive	
CCn1nc(C)c2c1C(=O)NCC(c1ccc(O)cc1)=N2	inactive	
FC(F)C(F)(F)COCC1CO1 (centres undefined)	inactive	
Cc1ncc([C@@H](CCCCCCc2ccc3c(n2)NCCC3)CC(=O)O)cn1	inactive	
CCCc1ccccc1	inactive	
O=C(O)c1cccc(C[C@@H]2COc3ccc(OCc4nc5cc(F)ccc5s4)cc3[C@@H]2O)c1		32.3 µM (active)
NC(=O)NN=Cc1ccc([N+](=O)[O-])o1		27.8 µM (active)
CCCCCCCCCCCCCCCCOS(=O)(=O)O		27.3 µM (active)
OCCOCCOCCO	inactive	
O=C(O)c1ccc2c(c1)nc(C(=O)NC1CCN(C3CC3)CC1)n2Cc1cc(-c2ccc(Cl)s2)on1	inactive	
CCCCC(CC)C(=O)OCCOCCOCCOC(=O)C(CC)CCCC (centres undefined)	inactive	
